# From the supplement of paper PMC6555819
# What was measured:
# Assay in all cases: PBM binding z-score (relative to random genomic background probes); higher = stronger binding; sequences stand for … in GC…GCGATTGACAGCGTAGAATGAAGG
# [1] = tested on: RARb homodimer (NR concentration 270 nM)
# How it was run: (§1)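 Ligand-free nuclear receptor dimers were applied to custom Agilent 4×180K protein-binding microarrays whose double-stranded probes carried direct-repeat seeds, single-nucleotide variants, half-site ablations and random human genomic background sequences in 34-nt variable regions. Incubation lasted 1 h. Binding z-scores were computed against the random background probes from regression-normalized fluorescence.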
# [2] = tested on: RARg:RXRa (NR concentration 270 nM, RXRa partner concentration 90 nM)
# How it was run: as §1
# [3] = tested on: RARg homodimer (NR concentration 270 nM)
# How it was run: as §1
# [4] = tested on: RXRa DBDmut IVT, anti-RXR (DBD mutation: RXRa K156A/R161A, NR concentration 90 nM)
# How it was run: as §1
# [5] = tested on: RXRa homodimer (NR concentration 180 nM)
# How it was run: as §1
# [6] = tested on: THRa:RXRa (NR concentration 90 nM, RXRa partner concentration 90 nM)
# How it was run: as §1
# [7] = tested on: THRa homodimer (NR concentration 90 nM)
# How it was run: as §1
# [8] = tested on: VDR homodimer (NR concentration 270 nM)
# How it was run: as §1
Sequence,PBM binding z-score [1],PBM binding z-score [2],PBM binding z-score [3],PBM binding z-score [4],PBM binding z-score [5],PBM binding z-score [6],PBM binding z-score [7],PBM binding z-score [8]
GGAAGGAGGGCAAAGTTGATAGCATCTGTCGACG,1.91,2.07,1.55,1.37,1.89,1.04,0.664,1.44
TCATATAGGTAATACAGGAGAAAGTCGGCATCTA,-0.136,0.519,0.598,1.48,0.686,0.0311,0.0486,0.233
CCAACTGGGGCAAGGTTACCATAACGCACAGCCA,1.51,0.917,1.56,-0.0848,1.13,1.4,0.42,-0.0492
AGAATGAGGCTATTAAGATCAGGGAATTGCGGTC,-0.0206,-0.0314,0.143,0.0802,0.257,0.48,-0.292,-0.448
TCATATAGGTAAACAGGTGTAAGTCCGTAAGTTA,0.165,0.307,0.308,1.57,0.982,0.356,0.324,0.657
CCTACTAGGCCAAGGTCATTGATCAGTCAAAGCA,3.74,3.86,3.68,2.31,3.64,3.52,3.01,3.34
CGAACTAGGTCATGGACAGTGAATCTCCGCACGC,2.85,3.94,4.35,1.84,3.21,2.94,1.16,0.367
ATATGCAGGTTAAGGGTCATTCAGGTTGGTTCGC,3.97,4.66,3.52,2.24,6.59,3.64,1.26,4.45
TTACCAAGGTGAAAGATCGTTGATGCACGCCTTG,0.0757,0.744,0.398,-0.161,1.06,1.42,0.109,-0.339
AGAATGAGGTTGTTAAGATCAGGGAATTGCGGTC,0.126,0.00616,-0.0271,1.17,0.15,0.608,0.246,0.542
TAGCCTAGGTCAGAACGGGCCAGTATACGCTATA,1.79,2.22,2.92,-0.315,1.19,2.46,-0.361,-0.307
CCTTACGGGTCACTGACAGGTTATAGGATTTGGA,3.52,5.89,4.77,1.67,5.17,2.96,0.251,1.28
TCGAGTGGGTTAGTCGGGGCATTCAGCCAACATA,0.697,-0.203,-0.276,0.51,-0.199,1.18,0.456,0.85
TGTCAAAGTTCAAAGGTAACGTGAGTATCCACAC,4.01,6.45,6.06,4.32,7.77,3.39,-0.326,4.31
CAAACGAGGGCATGAGTTGATAGCAAATGCCGAT,0.782,1.53,1.79,2.13,1.29,1.56,-0.234,1.62
ATATGTAGGTTATCGGGTCATTCCGTTTGCGCAT,3.06,3.32,2.35,1.67,3.38,3.36,2.82,3.21
CCTATTAGTTGATCATAAGGGCAACCGAAGCTCG,1.43,0.898,0.868,0.845,0.308,1.69,1.05,1.1
TAGCCTAGGTCATGGGCCCGTATACCACGCGAAC,2.95,4.3,4.56,-0.133,3.53,3.13,1.76,0.701
TCATATAGGTAAAAGATGAAAGTCGGTGTGGTAA,-0.433,0.301,0.223,1.73,0.923,0.0309,0.103,-0.0575

Sequence,PBM binding z-score [1],PBM binding z-score [2],PBM binding z-score [3],PBM binding z-score [4],PBM binding z-score [5],PBM binding z-score [6],PBM binding z-score [7],PBM binding z-score [8]
CGAACTAGGTCAGAACTGGACAGTGAAGGATGAT,1.62,2.49,3.05,0.459,1.3,1.13,-0.298,0.221
TCTGCTAGGTCGACGATGGTCAGCTAATCTGCTA,0.457,0.664,0.829,0.128,0.321,0.669,-0.884,-0.845
CGACCAAGGTGAACAAGGTCGTTGATTACTATTC,2.12,1.92,1.56,0.907,2.13,3.35,1.68,1.82
ACGTACGGGTCAACGAGGTTATAGCACGCGTATA,3.58,5.69,5.07,2.07,6.3,4,0.75,3.93
CCTGCTAGGTCAATGGTCAGCTACAGCAGCTCGC,2.95,3.82,4.13,1.74,2.49,2.19,1,0.15
TTACCAAGGAGAGCTGAGGTCGTTGATCCAACTC,0.714,0.0578,-0.138,-0.0158,0.657,2.56,1.2,2.11
CCTCCTGGGCCATCAGGTCATTGATATCAACGTT,2.47,1.98,1.71,-0.401,1.15,3.04,3.09,1.18
CCTACTGGTCCAAAGGTCATTGATTCCAATGCTC,4.86,5.09,4.49,2.23,5.45,3.31,1.49,2.58
GGAACGAGGGCAAAGTTGATAGCATCTGTCGACG,1.33,2.18,1.82,2.76,2.22,1.25,-0.111,1.21
GCTTGTAGATCAAGGTTAAGAGAGACTAAGCTAA,0.148,0.263,0.22,-0.00641,0.438,1.2,-0.0888,-0.335
TCATATAGGTAAATGCTAGGTGAAATTCCGATCT,0.107,0.506,0.4,1.46,0.811,1.29,0.404,-0.0885
GCGTACGGGTCAAAGGTTATAGCATGAATAGAAT,3.14,6.99,4.57,1.83,9.61,3.78,-0.479,1.08
CCTAGTTGGTCACGGTCACACACGCTATAGGTAC,2.79,1.84,2.25,1.13,0.982,1.05,1.4,0.987
CAAACTAGGGCACCGGAAGGTCAAAGTCCGCATG,4.51,5.51,4.44,0.724,3.84,3.25,0.924,1.45
TCTGCTAGGTCAACGGTGGTCAGCTAATCTGCTA,3.48,4.11,4.99,1.01,2.54,3.46,0.796,-0.606
CGTACTGGGCCATTCAGAGGTCATTGATCATATG,4.23,4.62,3.63,1.64,3.95,3.33,1.54,3.81
GATACAGGGTCAAGGCCAGAGTCCGCGTATTGAT,3.62,5.35,4.89,1.91,5.5,3.52,1.37,1.73
CCTACTGGGCCATCAGGTCATTGATATCAACGTT,2.73,2.15,2.21,0.377,1.17,3.14,3.21,1.66
TCTTGTAGATCAAAGGCTAAGAAAGCCGAAGCCT,-0.521,-0.216,-0.29,0.467,0.315,-0.446,-0.464,-0.345

Sequence,PBM binding z-score [1],PBM binding z-score [2],PBM binding z-score [3],PBM binding z-score [4],PBM binding z-score [5],PBM binding z-score [6],PBM binding z-score [7],PBM binding z-score [8]
GCTTATGGGTCAAAGGTTATAGCATGAATAGAAT,3.09,6.53,4.48,2.11,9.21,3.41,-0.168,1.13
GATACAGGGTCAAGGCCAGATTACGCGTATTGAT,3.73,5.64,5.39,2.72,6.08,3.68,1.61,2.09
AATAGCAGGCCAAGTTTGGGTCACTCAAACAAAG,2.31,2.53,1.67,-0.564,0.964,2.63,0.748,0.388
TCGAGTAGGTTACCATTGGGGCATTCAGCTTTCT,0.675,0.565,0.217,0.45,0.293,0.633,-0.238,-0.46
CCGATTGGGGCAAGGTTACCATAACGCACAGCCA,1,1.02,1.3,0.17,1.09,1.2,0.241,-0.398
CAAACTAGGTCAAGAGGTCAAAGTCCGCTTCCCG,5.9,8.2,8.13,2.89,8.25,4.44,2.61,4.47
CTACCAAGGTGGACAAGGTCGTTGATTACTATTC,1,0.429,0.319,0.874,0.711,1.81,0.933,1.68
CAAACTAGGTCAAGAGGGCAAAGTCCGCTTCCCG,4.13,5.73,5.4,1.86,4.07,3.04,1.03,1.78
TCTAGCAGGGCAGAGGGTCACTCAAGAGGTACGG,2.89,3.12,2.36,-0.00739,2.68,1.6,-0.329,0.66
AATAGTTGGTCAGCTGAGGTCACACACAATTCGG,4.34,4.25,4.37,1.48,4.26,4.94,5.21,3.62
TCTTGTAGATCTAGCAGGTTAAGAAAGCCTGAGT,0.195,-0.205,-0.19,0.705,0.231,0.286,-0.115,-0.0564
CCCCGGAGGACAACAGGAGGTCAGAGCTGCCAGA,3.5,3.66,3.24,-0.883,2.21,2.94,1.39,1.77
GCTTGTAGATCAAGGTTAAAAAAGACTAAGCTAA,0.0487,0.373,0.226,0.0617,0.736,1.14,-0.222,0.0143
AGTCAAAGTTCAGGACGAGGTAACTTAAAGCACG,3.3,4.79,5.03,3.03,3.16,3.94,1.7,2.28
TCTTGTAGATCAACGGTTAAGAAAGCCGAAGCCT,-0.249,-0.0923,-0.227,0.721,0.21,-0.24,-0.541,-0.227
CAAACTAGGTCTAAGGTCAAAGTCGAGCCAACCA,4.24,4.86,4.08,2.51,5.24,4.1,4.5,3.63
TAGCCTAGGTCAGGGGCCAGTATACCACGCGAAC,2.47,3.16,3.82,-0.891,2.16,1.91,0.583,-0.245
CCTAGTTGGTCAAGGTCACACAAGCTATAGGTAC,4.53,4.81,4.89,2.26,4.88,4.19,3.83,3.72
GGAACGAGGGCACGTTGATAGCAGAGTTTGATGG,1.27,1.53,2,2,0.885,1.41,0.0368,1.03
